Laboratory results from PubChem BioAssay AID624296 (National Center for Advancing Translational Sciences (NCATS), 2012).
Out of some 350,000 compounds screened, about 9,900 (2.8%) were called active. Not shown: some 15% with an inconclusive outcome. The sample holds actives, similar compounds and a random draw of the others, so the mix is not that of the screen. Values without a mark were called inactive. Calls follow the shape of the dose curve; as a rule, active = well fitted activation curve with a large enough effect; inconclusive = small, poorly fitted or top-dose-only effect; inactive = no such curve, though single readings can be large or run the other way.

Assay: A quantitative high throughput screen for small molecules that induce DNA re-replication in MCF 10a normal breast cells. Also: nearly all actives have a fitted effect of over 50% in size. As to activity, positive = re-replication: % of control where 0% means no effect.
Settings: MCF 10A DNA re-replication, Hoechst nuclear intensity, 48 h; series mostly up to 46.1 µM; activity, positive = re-replication: at the top concentration
Potency is read from the fitted curve at half-maximal effect.

| Compound | activity, positive = re-replication | Potency |
| --- | --- | --- |
| COc1ccc(/C=N/NC(=O)c2cccc(C(F)(F)F)c2)cc1 | -0.279% | – |
| N#CC1(Nc2ccc(-c3ccc(Cl)cc3)cc2)CCCC1 | -2.31% | – |
| COc1cc(OC)c(C(=O)Nc2ccccc2-c2ccccc2)cc1OC | – | 18.4 µM (active) |
| Cc1nn(Cc2ccccc2)c2c1C(c1ccccc1)C(C#N)=C(N)O2 (stereo not given) | -2.92% | – |
| CC(=O)c1ccc(OCCCC(=O)Nc2ccc(C)c(S(=O)(=O)N3CCOCC3)c2)cc1 | 6.11% | – |
| COc1cc(OC)cc(-c2c(-c3ccc(F)cc3)c3cc(-c4ccc5cc[nH]c5c4)ccc3n2C)c1 | 3.2% | – |
| Cc1cccn2c(=O)c3cc(C(=O)N4COCC4(C)C)n(C)c3nc12 | 11% | – |
| Cn1c2ccccc2c(=O)c2c(O)cccc21 | 0.882% | – |
| Cc1cccc(N(CC(=O)Nc2ccc(-c3nc4ccc(C)cc4s3)cc2)S(C)(=O)=O)c1 | – | 14.6 µM (active) |
| COc1ccc(NC(=O)CN(C)C(=O)c2cc(C3CC3)nn2-c2ccccc2)cc1 | 0.411% | – |
| Cc1nn(-c2ccccc2)c(C)c1C(=O)OCC(=O)NC(=O)NC1CCCCC1 | 5.35% | – |
| COc1ccc(CNc2nnnn2C)cc1 | 0.405% | – |
| O=C(COC(=O)c1cc(S(=O)(=O)N2CCOCC2)ccc1Cl)NCCc1ccccc1 | 16.1% | – |
| CCOc1c(OC)cccc1C(=O)NCC1(c2ccccc2)CCCC1 | – | 20.6 µM (active) |
| Cc1cccc(NC(=O)CN2C(=O)c3ccccc3C2=O)c1C | 14.4% | – |
| CCN(CC)CCNC(=O)c1ccc(NC(=O)c2cc(-c3ccncc3)nc3ccccc23)cc1 | 8.64% | – |
| Cc1cccc(-c2ncc(CN3CCC(CO)(CCCc4ccccc4)CC3)cn2)c1 | – | 18.4 µM (active) |
| CC1(C)CC(=O)C=C(c2cccc3c2Oc2ccccc2S3)C1 | 20.6% | – |
| O=C(CSC(=S)N1CCOCC1)c1cc(Br)cc(Br)c1O | -10.4% | – |
| NC(=O)c1c(NC(=O)c2ccccc2)sc2c1CCCC2 | – | 18.4 µM (active) |
| CC(=O)Nc1cccc(C(=O)Nc2nc(C)cs2)c1 | -2.89% | – |
| CCCCn1c(=O)c(C(C)=O)c(O)c2ccccc21 | 5.82% | – |
| COc1ccc(CNCCCn2cnc3c(OCc4ccccc4)ncnc32)cc1 | 1.64% | – |
| O=C1C=C(c2ccc(Cl)cc2)C(=O)N1Nc1ccccc1 | – | 5.8 µM (active) |
| NC1=NOC(=O)C1C1CCCCC1 (stereo not given) | 6.94% | – |

| Compound | activity, positive = re-replication | Potency |
| --- | --- | --- |
| Cc1ccc(S(=O)(=O)N(C)C)cc1NC(=O)c1ccc(-n2cncn2)c([N+](=O)[O-])c1 | 1.7% | – |
| O=C(CSc1ccc(/C=N/NC(=O)c2cccc(F)c2)o1)Nc1ccccc1 | -3.18% | – |
| CNS(=O)(=O)c1cccc(C(=O)OCCCC(=O)c2ccccc2)c1 | 12.4% | – |
| C=CCC[C@H](Cc1ccc(F)cc1)C(=O)OC[C@H](C)NC(=O)[C@H](CC=C)CC(=O)N(CCO)Cc1ccccc1 | -0.934% | – |
| CCCCOC(=O)Cn1c(=O)n(CC(=O)OCCCC)c2cc(C)ccc21 | 7.6% | – |
| N#CCCN(C(=O)COC(=O)c1ccc2c(c1)OCCO2)c1ccccc1 | -3.14% | – |
| COc1ccc(-n2nc3c(N4CCC(C(=O)NCc5ccccc5)CC4)nnc(C)c3c2C)cc1 | 4.26% | – |
| CN1C(=O)c2ccc(C(=O)Nc3ccc(Br)cn3)cc2C1=O | -0.877% | – |
| CC(C)(C)OC(=O)Nc1ccc([C@@H](NC(=O)OC(C)(C)C)C(=O)OC(C)(C)C)cc1 | -5.63% | – |
| CC(C)(C)OC(=O)C[C@@H]1C/C=C\C[C@@H](CC(=O)N(CCO)Cc2ccccc2)C(=O)N[C@H](Cc2ccccc2)COC1=O | – | 20.6 µM (active) |
| CCCc1ccc(-c2c(C)sc(NC(=O)c3ccnn3C)c2C#N)cc1 | – | 16.4 µM (active) |
| S=c1[nH]nc(COc2ccccc2)n1-c1ccccc1 | 15.9% | – |
| COc1cc(/C=C/C(=O)OCC(=O)NCCCc2ccccc2)ccc1O | 6.85% | – |
| O=C(NCCCN1CCOCC1)c1ccc2c(c1)N(Cc1cccc(F)c1)C(=O)c1ccccc1S2 | -2.53% | – |
| Cc1c[n+]([O-])ccc1[N+](=O)[O-] | 142% | – |
| COc1ccccc1C(=O)NCC(=O)OCC(=O)NNC(=O)c1ccc(Br)cc1 | -1.96% | – |
| O=C1OC[C@@H]2CCCN2C(=O)[C@H](CC(=O)N(CCO)Cc2ccccc2)C/C=C\CC[C@@H]1Cc1ccc(F)cc1 | 2.42% | – |
| CC12CCCCC1=CC(=O)CC2 (stereo not given) | -3.75% | – |
| COC(C[C@H](O)CC(=O)[C@@H](C)OCc1ccccc1)OC | -5.01% | – |
| COc1ccccc1NS(=O)(=O)c1ccc(C)c(C(=O)NNC(=O)c2csc(N3CCOCC3)n2)c1 | 10.5% | – |
| O=C(OCC(=O)N1CCCCCC1)c1ccc(Cl)nc1 | 0.256% | – |
| COc1cccc(C(=O)c2cc3ccc(O)cc3oc2=O)c1 | 11.9% | – |
| Cc1nc(Nc2ccccc2C)c2cnn(C)c2n1 | 21.9% | – |
| CC(=O)Nc1ccc(SC[C@H](Cc2ccccc2)N2CC[C@@H](C)CCC2=O)cc1 | 1.91% | – |
| O=S(=O)(c1cccs1)N1CCN(CCOc2ccccc2)CC1 | 0.979% | – |

| Compound | activity, positive = re-replication | Potency |
| --- | --- | --- |
| C=CCO/N=C(\C)c1c(O)c(C)c(-c2ccccc2)n(-c2ccccc2)c1=O | 19.9% | – |
| O=C(O)CCn1cc(/C=C/C(=O)c2ccc(Cl)cc2)c(-c2cccc(Br)c2)n1 | – | 4.11 µM (active) |
| COc1ccc(OC)c(NC(=O)CCN2CCC(C)CC2)c1 | – | 5.17 µM (active) |
| COc1ccccc1C(CNC(=O)c1cccc(S(=O)(=O)Nc2ccc(F)cc2)c1)N(C)C (stereo not given) | -2.12% | – |
| Cc1ccc(-c2cc(C(=O)Nc3nn[nH]n3)c3ccccc3n2)c(C)c1 | -0.175% | – |
| COc1ccc(NC(=O)[C@H](NC(=O)[C@@H]2Cc3ccccc3CN2)c2ccccc2)cc1 | 1.04% | – |
| O=C(Nc1ccc(CN2CCOCC2)cc1)c1cc(Cl)ccc1Cl | 14.9% | – |
| CCOc1cc(-c2cc(-c3ccc(OC)cc3)nc(N)c2C#N)ccc1O | 12.9% | – |
| OCCN1CCN(CCO)C1=S | -4.43% | – |
| Cc1ccc(S(=O)(=O)Nc2nc(C)cc(N/N=C/c3ccc(O)cc3)n2)cc1 | -0.365% | – |
| Cc1cccc(C)c1NC(=O)COC(=O)c1c(C)nn(-c2ccccc2)c1C | -7.91% | – |
| C/C(CC(=O)NCc1ccc(Cl)cc1)=N\NC(=O)COc1ccc(C)cc1Br | – | 5.8 µM (active) |
| Nc1ccc2c(c1)C(O)c1ccc(Cl)cc1-2 (stereo not given) | 7.09% | – |
| CCc1ccc(CNC(=O)C2CCN(c3nnc(C)c4c(C)n(-c5ccc(C)cc5)nc34)CC2)cc1 | – | 7.31 µM (active) |
| C/C(=N\NC(=O)c1ccoc1C)c1ccccc1O | – | 7.31 µM (active) |
| O=C(NCCC1CCCCN1S(=O)(=O)c1ccc(F)cc1)C(=O)NC1CC1 (stereo not given) | 0.164% | – |
| CCC(=O)N1CCc2cc(Br)c(S(=O)(=O)NCCN3CCCCC3CC)cc21 (stereo not given) | 0.0266% | – |
| CN(c1ccccc1)S(=O)(=O)c1ccc(C(=O)N2CCN(c3ccccc3Cl)CC2)cc1 | 11.7% | – |
| O=C(CN1CCN(c2nc(-c3ccccc3)cs2)CC1)NCc1ccc2c(c1)OCO2 | – | 11.6 µM (active) |
| N=C1c2ccccc2-c2ccccc21 | -4.5% | – |
| O=C(NNC(=O)C1CCCC1)c1ccc(F)cc1 | -0.515% | – |
| Cc1ccc(S(=O)(=O)N2CCN(c3ncnc4ccccc34)CC2)cc1 | 5.96% | – |
| NC(=O)Nc1ccc(C(=O)OCC(=O)NC2CCCc3ccccc32)cc1 (stereo not given) | 3.28% | – |
| Cc1nc2ccccc2c(C(=O)O)c1-c1ccccn1 | 0.373% | – |
| CC(C)Oc1ccc(CC(=O)NNC(=S)Nc2ccc(Br)cc2)cc1 | – | 16.4 µM (active) |

| Compound | activity, positive = re-replication | Potency |
| --- | --- | --- |
| COc1ccc(-c2cc3ccc(OCc4nn[nH]n4)cc3oc2=O)cc1 | 2.51% | – |
| CC(=O)c1c(N2CCOCC2)nc(=S)n(-c2cc(C)ccc2C)c1C | – | 1.3 µM (active) |
| Cc1ccc(/C=N/NC(=O)c2sccc2OCc2ccc(F)cc2)cc1 | – | 6.51 µM (active) |
| O=c1c(Cl)c(NC2CC2)cnn1-c1ccccc1 | 0.555% | – |
| O=C(Nc1nc(-c2ccncc2)cs1)C1COc2ccccc2O1 (stereo not given) | 3.86% | – |
| CCC1CCCCN1C(=S)NC(=O)c1ccco1 (stereo not given) | 11.7% | – |
| COc1ccc2[nH]c3c(c2c1)CCN1C(=O)C(CC(=O)NCCc2ccccn2)C[C@H](C(=O)N2CCOCC2)[C@@]31C (stereo not given in full) | 1.89% | – |
| CC1(c2ccccc2)NC(=O)N(CC(=O)N2CC(=O)Nc3ccccc32)C1=O (stereo not given) | 0.732% | – |
| Cc1cc2nc(C(F)(F)F)cc(-c3cccs3)n2n1 | – | 0.92 µM (active) |
| COc1cc(C(=O)Nc2oc(-c3ccccc3)c(-c3ccccc3)c2C#N)cc(OC)c1OC | 12.2% | – |
| COc1ccccc1N(CCOc1ccccc1)S(=O)(=O)c1ccccc1 | 16.1% | – |
| CCC(=O)c1cc(F)ccc1OCC(=O)Nc1ccc2c(c1)OCCO2 | 13.1% | – |
| O=C(COC(=O)c1ccc(O)cc1O)NC(=O)c1ccccc1 | 0.164% | – |
| CCOC(=O)C1=CN(Cc2ccc(Br)cc2)S(=O)(=O)NC1C (stereo not given) | -1.7% | – |
| CC1CCCCC1NC(=O)Cn1cnc2c1c(=O)n(C)c(=O)n2C (stereo not given) | -2.1% | – |
| COc1ccc(C2=NN(c3ccccc3)C(c3cccs3)C2)cc1 (stereo not given) | – | 3.26 µM (active) |
| CC(C)(C)S(=O)(=O)N1Cc2cc(CO)cc(CCO)c2[C@H]1CCO | -6.05% | – |
| COC(=O)c1cc(Oc2ccc(S(=O)(=O)N3CCOCC3)cc2[N+](=O)[O-])cc(C(=O)OC)c1 | 2.23% | – |
| CC/C(=N\NC(=O)c1ccccc1Cl)c1ccc(Br)s1 | 4.13% | – |
| CC(C)c1ccc(OCC(O)CN2CCN(c3ccccn3)CC2)cc1 (stereo not given) | – | 16.4 µM (active) |
| Cc1ccc(NC(=O)c2sc3nc(N)c(C#N)cc3c2N)cc1 | 99% | – |
| Cc1cccc(NC(=O)CSc2nnc(-c3ccco3)o2)c1 | 13.8% | – |
| CCNc1nc(NCC)nc(N/N=C/c2ccc(O)c(OC)c2)n1 | -0.389% | – |
| Cc1cc(C(=O)COc2ccc(Br)cc2F)c(C)n1C1CC1 | -1.62% | – |
| O=C(NCCN1CCOCC1)/C(=C/c1ccc(F)cc1)NC(=O)c1ccccc1 | -3.22% | – |
